In PubChem BioAssay AID1851 (National Center for Advancing Translational Sciences (NCATS), 2009) one finds AC50 and activity, negative = inhibition data, which are given here for 93 molecules.

Hit rate of the full screen: of about 16,000 compounds, about 4,000 (25%) were called active. Inconclusive results (about 26%) are left out. A selection follows. Values without a mark were called inactive. The call rests on the fitted dose curve; in most records, active means well fitted curve in the direction sought with a large enough effect; inconclusive means small, poorly fitted or top-dose-only effect, or effect the other way; inactive means no such curve, though single readings can be large or run the other way.
On the % scale 0 is the no-effect control and ±100 the full control effect.

Chain of Cytochrome P450 2C9 (Homo sapiens) (P11712 whole entry, looked up): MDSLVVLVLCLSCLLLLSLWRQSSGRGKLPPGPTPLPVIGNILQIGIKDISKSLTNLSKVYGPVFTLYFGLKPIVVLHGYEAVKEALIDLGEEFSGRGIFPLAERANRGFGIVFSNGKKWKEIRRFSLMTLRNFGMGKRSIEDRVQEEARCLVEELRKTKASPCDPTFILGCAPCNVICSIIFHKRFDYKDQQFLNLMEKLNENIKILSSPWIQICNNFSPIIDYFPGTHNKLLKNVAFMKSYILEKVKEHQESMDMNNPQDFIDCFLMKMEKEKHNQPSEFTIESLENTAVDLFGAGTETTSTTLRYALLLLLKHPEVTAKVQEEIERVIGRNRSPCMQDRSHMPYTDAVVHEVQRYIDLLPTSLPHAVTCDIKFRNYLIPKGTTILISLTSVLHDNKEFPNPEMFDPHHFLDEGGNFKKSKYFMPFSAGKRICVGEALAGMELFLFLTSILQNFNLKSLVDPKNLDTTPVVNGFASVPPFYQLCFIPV

The test addresses Cytochrome P450 2C9 (Homo sapiens) (UniProt P11712). In words: Cytochrome panel assay with activity outcomes. Particulars: recombinant CYP, pro-luciferin dealkylation, luminescence, p450-cyp2c9; series mostly up to 57.1 µM.
Consider `CCCC(=O)Nc1nc(-c2ccc3c(c2)CCN3S(C)(=O)=O)cs1`, for which the AC50 entry is “inactive”. `O=C(CSc1nc2ccccc2s1)N1c2ccccc2Sc2ccc(C(F)(F)F)cc21`: the AC50 was 3.55 µM (active). For `C[C@H](NC[C@H](O)CP(=O)(O)CC1CCCCC1)c1ccc(Cl)c(Cl)c1`, the AC50 entry was “inactive”. Regarding `CC1CCN(C(=O)CN(C)S(=O)(=O)c2cccc3nsnc23)CC1`, the AC50 entry is “inactive”. Turning to `Cc1nn(-c2ccccc2)c(C)c1/C=N/NC(=O)c1cc(-c2ccc(Cl)s2)[nH]n1`, the AC50 was 7.94 µM (active).

As for `COc1ccc(O[C@H]2C=C[C@@H](c3ccccc3)O[C@H]2COC(=O)CC/C(C)=N\OC[C@@H](O)[C@H]2O[C@H]3OC(C)(C)O[C@H]3[C@@H]2O)cc1`, the AC50 is 1.58 µM (active). On to `COc1cnc(-c2ccccn2)nc1Oc1ccc(Cl)c2ccccc12`, for which the AC50 was 12.6 µM (active). Consider `O=C(c1ccccc1)c1ccc2nc(-c3ccc(NC(=O)c4ccccc4F)cc3)[nH]c2c1`, for which the AC50 is 4.47 µM (active). As to `COc1nc(C)nc(Cl)c1NC1=NCCN1`, the AC50 result is “inactive”. Take `CN(C)c1ncc2ncc(=O)n(C)c2n1`: the AC50 result was “inactive”.

`Nc1nc(Cl)nc2c1ncn2[C@@H]1O[C@@H](COP(=O)(O)OP(=O)(O)OP(=O)(O)O)[C@@H](O)[C@H]1O`: the AC50 entry is “inactive”. On the same count and under the same terms, with `O=S(=O)(c1ccccc1)N1CCC2(CCN(Cc3ccccc3)CC2)CC1` the entry was “inactive”; with `O=c1c(-c2ccc(F)c(F)c2)nc2cncnc2n1C1CC1`, “inactive”. On to `C/C=C\C(=O)N(CC)c1ccccc1C`, for which the AC50 result is “inactive”. On the same count and under the same terms, as for `N#Cc1ccc(Oc2nc(C(N)=O)cc(-c3ccccc3)n2)cc1`, the figure is 6.31 µM (active). In the case of `CCOc1ccc(N2C(=O)CN=C2Nc2ccccc2Cl)cc1`, the AC50 result was “inactive”. With `CN(C)c1ncc2nc(-c3ccc(F)cc3)c(=O)n(CCC#N)c2n1`, the AC50 result was “inactive”.

With `N#Cc1ccc(CN2CCC3(CC2)CCN(S(=O)(=O)c2ccccc2)CC3)cc1`, the AC50 entry is “inactive”. Regarding `CC1=NN(c2ccccc2)C(=O)/C1=C\N1CC(C)OC(C)C1` (stereo not drawn), the AC50 result was “inactive”. On the same count and under the same terms, as for `Cn1ncc([N+](=O)[O-])c1C(=O)N1CCOCC1`, the entry is “inactive”; as for `COc1ccc(S(=O)(=O)N2CCCCCC2)cc1N(C)S(=O)(=O)c1ccc(Cl)cc1`, 4.47 µM (active); as for `Nc1cc(N)nc(SCC(=O)c2ccccc2)n1`, “inactive”. Turning to `Cn1ncc(Cl)c1C(=O)Nc1cccnc1`, the AC50 result is “inactive”. On the same count and under the same terms, with `CN1CCN(c2ncc3nc(-c4cccs4)c(=O)n(C[C@H]4CCCO4)c3n2)CC1` the entry was “inactive”. As to `CCN1CCC[C@@H]1CNC(=O)c1cc(S(N)(=O)=O)ccc1OC`, the AC50 result was “inactive”. Turning to `O=C(O)CCCCCNC(=O)c1ccccc1Br`, the AC50 result is “inactive”.

`CCN(C(=O)c1cnc(N2CCN(c3ncccn3)CC2)c2ccccc12)c1cccc(Cl)c1`: the AC50 is 3.16 µM (active). As for `CO[C@@H](C(C)C)[C@@H](C)[C@@H]1OC(=O)C[C@@H]1O`, the activity, negative = inhibition is -15.2% [at 11.4 µM]. Regarding `c1ccc(NN(Cc2cnccn2)c2ccccc2)cc1`, the AC50 is 3.16 µM (active).

`Nc1ccc(N(c2ccccc2)c2ccc(N)cc2)cc1`: the AC50 was 7.08 µM (active). As for `OC[C@@H](O)[C@@H](O)[C@@H](O)[C@@H](O)c1nc2ccc(Cl)cc2[nH]1`, the activity, negative = inhibition is -5.01% [at 11.4 µM].

With `NC(N)=NC(=O)c1nc(Cl)c(N2CCCCCC2)nc1N`, the AC50 entry is “inactive”. Regarding `Cc1nc2c(C(=O)N3CCOCC3)cnn2c(C)c1Cc1ccc(Cl)cc1`, the AC50 is 7.94 µM (active). `COCCn1c(=O)c(-c2cccs2)nc2cnc(N3CCNCC3)nc21`: the AC50 was 2 µM (active).

As for `O=C1C=C(Nc2ccc(Cl)cc2)CC(c2ccc(Cl)cc2)C1` (stereo not drawn), the AC50 is 10 µM (active). On the same count and under the same terms, as for `COCCn1c(=O)c(-c2cn(C)c3ccccc23)nc2cnc(Oc3cccc(Cl)c3)nc21`, the entry is “inactive”. With `O=C(c1cc(C(F)(F)F)cc(C(F)(F)F)c1)N1CCC[C@@]2(CCN(c3ccccc3)C2)C1`, the AC50 entry is “inactive”. With `CCCC(=O)Nc1ccc2nc(SCC(=O)Nc3ccc(N4CCOCC4)c(Cl)c3)sc2c1`, the AC50 was 2.24 µM (active).

As for `NS(=O)(=O)c1ccc(N=Nc2cc3ccccc3c(C(=O)O)c2O)cc1`, the activity, negative = inhibition was -1.93% [at 11.4 µM]. For `NC[C@H](O)C1CCCCCCC1`, the AC50 result was “inactive”. Turning to `CCCCC(=O)NCCc1c(Cc2ccccc2)[nH]c2ccccc12`, the AC50 entry was “inactive”.

Regarding `c1ccc(CNc2nc(-c3ccc4c(c3)OCO4)nc3ccccc23)cc1`, the activity, negative = inhibition is -26.1% [at 2.29 µM]. On to `O=C(c1cnccn1)N1CCC2(CC1)CCN(c1ccccc1)CC2`, for which the AC50 entry was “inactive”.

As to `O=C(NC1(C(F)(F)F)C(=O)Nc2c1c(=O)[nH]c(=O)n2-c1ccc(F)cc1)c1cccnc1` (stereo not drawn), the AC50 result was “inactive”. As for `CN1CCN(c2ccc([N+](=O)[O-])cc2S(=O)(=O)N2CCOCC2)CC1`, the AC50 result is “inactive”. `CCCn1c(N)[n+](CC(=O)c2ccco2)c2ccccc21`: the AC50 result was “inactive”.

For `CCOC(=O)C[C@@H](C(=O)OCC)[C@@H]1CCCCC1=O`, the activity, negative = inhibition is 19.8% [at 11.4 µM]. Take `CS(=O)(=O)Nc1cccc(-c2nc(NCCN3CCOCC3)c3ccccc3n2)c1`: the activity, negative = inhibition was 3.9% [at 2.29 µM]. Regarding `CCO[C@H]1O[C@@H]([C@H](COCc2ccccc2)OCc2ccccc2)[C@@H](OCc2ccccc2)[C@H]1O`, the half-maximal activity concentration (AC50) is 10 µM (active).

Regarding `CCCc1nnc(SCC(=O)N2CCCC(C)C2)n1CC1CCCO1` (stereo not drawn), the AC50 result was “inactive”. `Cc1ccc(C(=O)NCCNC(=O)CN2CCOCC2)cc1`: the AC50 entry is “inactive”. In the case of `CCOC(=O)NC(=O)CSc1nc2ccc(OCC)cc2[nH]1`, the AC50 entry was “inactive”.

Turning to `C=CCNCCCCOc1c(Cl)cc(C)cc1Br`, the AC50 result is “inactive”. For the molecule `CO/N=C(\C(=O)N[C@@H]1C(=O)N2C(C(=O)O)=C(COC(C)=O)CS[C@@H]12)c1csc(N)n1`, the AC50 entry is “inactive”. For `c1ccc(Nc2ncnc3ccc(-c4cccnc4)cc23)cc1`, the activity, negative = inhibition is 5.26% [at 2.29 µM].

For `O=C(Nc1cccnc1Cl)C1c2ccccc2Oc2ccccc21`, the AC50 was 1.12 µM (active). Regarding `Cn1c(=O)c2c(ncn2CCO)n(C)c1=O`, the activity, negative = inhibition is -1.08% [at 25.6 µM]. On to `CCCCOc1ccc(-c2nnn(CC(=O)c3c[nH]c4ccccc34)n2)cc1`, for which the AC50 result was “inactive”. Regarding `Cc1ccc(Nc2ncccc2C(=O)NCc2cccs2)c(C)c1`, the AC50 was 15.8 µM (active). As to `Cc1cccc(C)c1OC1(c2ccccc2)OC(=O)c2ccccc21` (stereo not drawn), the AC50 is 2.51 µM (active).

On to `O=C(c1ccc2nc3ccc(Cl)cc3c(=O)n2c1)N1CCOCC1`, for which the AC50 entry was “inactive”. As to `Cc1ccc(N=Nc2c(=O)[nH]n3c(C)cc(C)nc23)cc1`, the AC50 entry is “inactive”.

On to `c1csc(CNc2ccnc(-c3ccc4c(c3)OCO4)n2)c1`, for which the activity, negative = inhibition was -22.4% [at 2.29 µM].

For the molecule `O=S(=O)(Nc1ccc2oc(-c3ccccc3)nc2c1)c1ccccc1`, the AC50 is 0.794 µM (active). Consider `O=[N+]([O-])c1cccc2c(Br)[nH]nc12`, for which the AC50 result was “inactive”. Still for that read-out and setting: as for `CC[C@H]1C2=C3C(CC[C@H]4C(OCc5ccc(F)cc5C(F)(F)F)OC[C@](C)([C@@H]34)N(C(=O)OC(C)(C)C)C2)C(COC)C1COC` (stereo partly drawn), the entry is “inactive”; as for `Cc1cccc(C)c1NC(=O)[C@H](C)N`, “inactive”. On to `CCC(Sc1nc2n[nH]c(C)c2c(=N)n1-c1cccc(Cl)c1)C(=O)NCCOC` (stereo not drawn), for which the AC50 is 4.47 µM (active). As to `CCCCSC(=S)N(C)C1CCS(=O)(=O)C1` (stereo not drawn), the AC50 is 17.8 µM (active). With `CC(C)COC[C@H](CN(Cc1ccccc1)c1ccccc1)N1CCCC1`, the AC50 entry was “inactive”. On to `CSc1ccc2c(c1)N(CC[C@H]1CCCCN1C)c1ccccc1S2`, for which the AC50 entry is “inactive”. The same measure, in the same setting: as for `O=C(N/N=C/c1cccc([N+](=O)[O-])c1)c1cc2c(ccc3ccccc32)o1`, the entry is “inactive”; as for `N#Cc1ccccc1Sc1ccccc1N`, 5.01 µM (active). Turning to `Oc1cc2c(c(Cl)c1O)CCNC[C@H]2c1ccccc1`, the AC50 entry was “inactive”. As to `CC1(C)OC(=O)NC1=O`, the activity, negative = inhibition is 1.46% [at 25.6 µM].

Take `COC(=O)C1=C(C)NC2=C(C(=O)CCC2)C1c1cn(Cc2ccc(Cl)cc2Cl)nc1-c1ccccc1` (stereo not drawn): the half-maximal activity concentration (AC50) is 1 µM (active). As for `COC(=O)c1cc(Br)c(=O)n(CCc2ccc(O)cc2)c1`, the AC50 was 12.6 µM (active). Same read-out and setting: with `S=C(Nc1ccccc1)Nc1ccc(OCc2ccccc2)cc1` the entry was “inactive”; with `Cc1ccc(NCC(=O)N/N=C\c2ccc([N+](=O)[O-])o2)cc1`, “inactive”. Turning to `CCCn1c(-c2ccccc2)nc2c(=O)n(C)c(=O)[nH]c21`, the AC50 was 12.6 µM (active). Regarding `CC[C@@]12CCCN3CCc4c(n(c5ccccc45)[C@](O)(C(=O)OC)C1)[C@H]32`, the AC50 entry is “inactive”. As for `CCOc1cc2[nH]c(=O)n(CCCC(=O)NCc3ccc(OC)cc3)c(=O)c2cc1OCC`, the AC50 is 4.47 µM (active).

As for `O=C(NCc1ccccc1)C12CN(Cc3ccccc3)CC1C(c1cccc([N+](=O)[O-])c1)=NO2` (stereo not drawn), the AC50 is 7.94 µM (active). Still for that read-out and setting: with `CC1(C(=O)CSc2nc3ccccc3s2)CCC(=O)O1` (stereo not drawn) the entry was “inactive”. `CC1=NNC(=S)NCCCN2CCN(CCCNC(=S)NN=C(C)C=NNC(=S)NCCCN3CCN(CCCNC(=S)NN=C1)CC3)CC2`: the activity, negative = inhibition is 5.77% [at 11.4 µM]. Consider `CC(=O)c1ccc(-n2c(CCC(=O)O)ccc2-c2cccs2)cc1`, for which the AC50 was 14.1 µM (active). As to `CCOC(=O)N/N=C\c1ccc([N+](=O)[O-])o1`, the AC50 result was “inactive”. Take `CN(C)c1cc2c(Nc3ccc4c(cnn4Cc4ccccc4)c3)ncnc2cn1`: the AC50 was 12.6 µM (active). For `COc1ccc(CNC(=O)C(c2ccc(C)cc2)N(Cc2cccs2)C(=O)c2ccc3c(c2)OCCO3)cc1` (stereo not drawn), the AC50 was 7.08 µM (active). Regarding `CN(C)Cc1cc(Cl)c(O)c(CN(C)C)c1`, the activity, negative = inhibition is -9.61% [at 11.4 µM].

As for `COc1cc(N=c2ssnc2Cl)cc(OC)c1OC`, the AC50 is 6.31 µM (active). Turning to `N[C@@H](Cc1cc(CP(=O)(O)O)cc(-c2ccccc2Cl)c1)C(=O)O`, the AC50 entry was “inactive”. Consider `COc1cccc(-c2ccc3ncnc(NCCc4c[nH]c5ccc(OC)cc45)c3c2)c1`, for which the AC50 was 0.398 µM (active).
